High-throughput results as filed in PubChem.
RPL19A-GFP yeast: RPL19A-GFP expression modulators in yeast, primary screen, cell-based, S. cerevisiae, multiplex flow cytometry, MLPCN. S. cerevisiae RPL19A-GFP strain, 3 h; hits give low values. percent response vs DMSO, % at 10 µM. 330,000 compounds, 0.3% hits. AID 2025, 2009;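 active means percent response vs DMSO below 50%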;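 further: median channel GFP fluorescence of the barcoded RPL19A-GFP strain; lower means less RPL19A-GFP as with rapamycin TOR inhibition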
CIT2 TOR yeast: modulators of CIT2-GFP expression in yeast, primary screen, S. cerevisiae, GFP fusion, multiplex flow cytometry, MLPCN library; S. cerevisiae CIT2-GFP strain, 3 h; 100 means same as DMSO wells; GFP response vs DMSO, % at 10 µM; 320,000 compounds, 0.065% hits;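 active means GFP response relative to DMSO above a set limit, near the screen mean plus 3 SD, cut at about 150% in these data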;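 further: ratio of well median GFP fluorescence to mean of DMSO wells on the plate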
AGP1 TOR yeast: modulators of AGP1-GFP expression in yeast TOR pathway, primary screen, cell-based, multiplex flow cytometry, S. cerevisiae, MLPCN library; AID 2066, 2009; GFP response vs DMSO, % at 10 µM; 320,000 compounds, 0.02% hits; 3 h; GFP as percent of DMSO wells;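 active means GFP response relative to DMSO above a set limit, near screen average plus 3 SD, cut at about 150% in these data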;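 further: median GFP channel fluorescence of the gated AGP1 strain per well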
MEP2 TOR yeast: modulators of MEP2-GFP levels in yeast, primary screen, S. cerevisiae, multiplex flow cytometry, MLPCN library. S. cerevisiae MEP2-GFP strain, 3 h; 100% = DMSO control level. GFP response vs DMSO, % at 10 µM. 330,000 compounds, 0.51% hits;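 active means GFP response versus DMSO above a set limit, roughly screen mean plus 3 SD, cut at about 180% in these data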;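 further: median GFP fluorescence of the barcode-gated MEP2-GFP cells per well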
LAP4 TOR yeast: modulators of LAP4-GFP expression in yeast, primary screen, S. cerevisiae, multiplex flow cytometry, MLPCN library; 320,000 compounds, 0.34% hits; 3 h; median GFP as percent of DMSO wells; GFP response vs DMSO, % at 10 µM;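 active means GFP response vs DMSO above a set limit, about the screen mean plus 3 SD, cut at about 150% in these data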
LAP4-GFP pick2: LAP4-GFP expression modulators in yeast, confirmation, cell-based, second cherry pick, flow cytometry; 590 compounds, 20% hits; shares compounds with LAP4 TOR yeast; AID 2621, 2010; S. cerevisiae LAP4-GFP strain, 3 h; GFP response vs DMSO, % at 10 µM;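 active means GFP signal as percent of the solvent control above about 150%, meaning raised reporter expression, limit read from the data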
MEP2 cherry2: modulators of MEP2-GFP levels in yeast, confirmation, S. cerevisiae, flow cytometry GFP, second cherry picks; shares compounds with LAP4 TOR yeast; S. cerevisiae MEP2-GFP strain, 3 h; GFP response vs DMSO, % at 10 µM; 590 compounds, 10% hits; AID 2622, 2010;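 active means GFP signal above 150% of the solvent control wells, that is a rise of more than half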;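 further: median channel GFP fluorescence of all gated yeast cells per well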
RPL19A-GFP pick2: RPL19A-GFP modulators in TOR pathway yeast, confirmation, cell-based, S. cerevisiae, flow cytometry, second cherry pick; shares compounds with LAP4 TOR yeast; S. cerevisiae RPL19A-GFP strain, 3 h; hits give low values; 100% means same as DMSO wells; GFP response vs DMSO, % at 10 µM; 590 compounds, 3% hits; AID 2623, 2010;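 active means under 65% GFP response relative to DMSO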;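 further: median GFP channel fluorescence per well over the all cells gate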
CIT2-GFP pick2: modulators of CIT2-GFP expression in yeast, confirmation, flow cytometry, second cherry pick, single plex; shares compounds with LAP4 TOR yeast; S. cerevisiae CIT2-GFP strain, 3 h; DMSO control wells read 100%; GFP response vs DMSO, % at 10 µM; 590 compounds, 8% hits; AID 2624, 2010;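 active means GFP response vs DMSO above about 150%, limit read from the data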;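 further: median green fluorescence per well over all gated yeast cells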
AGP1-GFP pick2: AGP1-GFP expression modulators, hit retest, confirmation, cell-based, flow cytometry, S. cerevisiae, cherry pick set 2 | 590 tested, under 10 active | percent response vs DMSO, % at 10 µM | shares compounds with LAP4 TOR yeast | S. cerevisiae AGP1-GFP strain, 3 h;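 active means over 150 percent of DMSO response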;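 further: median GFP channel fluorescence over all cells without mother daughter split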
Yeast autofluor: compound autofluorescence in yeast s288c, dose response, artefact control for yeast TOR pathway GFP screen, s288c strain. shares compounds with LAP4 TOR yeast. S. cerevisiae s288c, 520 nm autofluorescence, flow cytometry, 3 h; hits give high values; zero means same as solvent-only cells. fluorescence change (kMESF span) at 33 µM. 610 tested, under 10 active;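 active means fluorescence span over the dose series, or activity score, above about 33, limit read from the data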
s288c autofl DR: autofluorescence of compounds in yeast s288c, dose response, artefact control for yeast TOR pathway GFP screen, primary hits, KU SAR, s288c parental; shares compounds with LAP4 TOR yeast; S. cerevisiae s288c parental, compound autofluorescence, flow cytometry, 3 h; 110 tested, under 10 active; fluorescence change (span) at 33 µM;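 active means fluorescence change span, or the activity score built from it, above 25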
TORC1 bypass: wild-type yeast growth inhibition sparing TORC1 bypass cells, mechanism study for yeast TOR pathway GFP screen, BY4741 wild type, TORC1 bypass strain; shares compounds with LAP4 TOR yeast; S. cerevisiae BY4741 spot growth rating, 48-72 h; hits give low values; growth rating (0-3) at 30 µM; 120 tested, under 10 active;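 active means growth rating at most 1 for wild type yeast while the TORC1 bypass strain still grows fully, rated 3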
Numbers stand for hits; - = inactive; . = not tested or not shown. A selection: hits, their analogues and other compounds. The true share with any hit is near 0.93%.

SMILES	RPL19A-GFP yeast	CIT2 TOR yeast	AGP1 TOR yeast	MEP2 TOR yeast	LAP4 TOR yeast	s288c autofl DR	TORC1 bypass	others
COc1ccc(OCC(O)CN2CC(C)OC(C)C2)cc1 (stereo not given)	-	-	-	-	-	.	.
Cc1ccc2nc(N3CC(=O)Nc4ccccc43)nc(-c3ccccc3)c2c1	-	-	-	-	-	.	.
CC(=O)/C=C1/C(=O)Nc2ccccc21	-	-	-	-	-	.	.
Cc1cc(Cl)ccc1N(CC(=O)NCCSCc1ccco1)S(C)(=O)=O	-	-	-	-	-	.	.	LAP4-GFP pick2=-;MEP2 cherry2=-;RPL19A-GFP pick2=-;CIT2-GFP pick2=-;AGP1-GFP pick2=-
Cc1ccc(CNc2nc(N)c([N+](=O)[O-])c(Nc3cccc(F)c3)n2)cc1	-	-	-	-	-	.	.
CC(OC(=O)c1ccc(Cl)nc1)C(=O)Nc1ccc2c(c1)OCO2 (stereo not given)	-	-	-	-	-	.	.
Cc1cc(-c2cc(C(=O)NCc3ccccc3)on2)nc(NCC2CC2)n1	-	-	-	-	-	.	.	LAP4-GFP pick2=-;MEP2 cherry2=-;RPL19A-GFP pick2=-;CIT2-GFP pick2=-;AGP1-GFP pick2=-
O=C(Nc1ccc(Cl)cc1)C(Cl)C(=O)c1ccccc1 (stereo not given)	-	-	-	-	-	.	.
Cc1ccc2nc(-c3ccc(NC(=S)NC4CC(C)(C)NC(C)(C)C4)cc3)sc2c1	-	-	-	-	-	.	.	LAP4-GFP pick2=-;MEP2 cherry2=-;RPL19A-GFP pick2=-;CIT2-GFP pick2=-;AGP1-GFP pick2=-
CCOC(=O)C1CCCN(Cc2nc(Cc3cccc(F)c3)no2)C1 (stereo not given)	-	-	-	-	-	.	.
CCO[C@H]1OC(C(=O)NCc2ccccc2)=C[C@@H](C2CC2)[C@@H]1CCCO	-	-	-	-	-	.	.
Nc1nc(Nc2cccc(F)c2)nc(Nc2cccc(F)c2)c1[N+](=O)[O-]	.	.	.	.	.	-	-
Cc1cc2ccccn2c1C(=O)c1cccc([N+](=O)[O-])c1	-	-	-	-	-	.	.
CNc1nc(N)c([N+](=O)[O-])c(Nc2ccccc2)n1	.	.	.	.	.	-	-
O=C(CN1CCSC1=O)N1CCN(S(=O)(=O)c2ccccc2)CC1	-	-	-	-	-	.	.
O=C(Nc1ccc(Br)cc1)C1CCN(c2cnccn2)CC1	-	-	-	-	-	.	.
COCCSc1nnc(NC(=O)C2CC(=O)N(C3CCCC3)C2)s1 (stereo not given)	-	-	-	-	-	.	.
Cc1[nH]n(-c2ccccc2)c(=O)c1C(C[N+](=O)[O-])c1ccc(Cl)cc1 (stereo not given)	-	-	-	-	-	.	.
Cc1ccc(C(C)C)c(OCc2ccc(C(=O)N/N=C/c3cccc(O)c3O)cc2)c1	-	-	-	-	-	.	.
Cc1cc(-c2cc(C(=O)NCc3ccccc3)on2)nc(NC2CCCC2)n1	-	-	-	-	-	.	.	LAP4-GFP pick2=-;MEP2 cherry2=-;RPL19A-GFP pick2=-;CIT2-GFP pick2=-;AGP1-GFP pick2=-
Cc1nn(-c2ccc(F)cc2)c(Cl)c1C(=O)NCC1CCCO1 (stereo not given)	-	-	-	-	-	.	.
CC(=O)c1ccc(NC(=O)Cn2c3ccccc3c3nc(=O)cc(C)n32)cc1	-	-	-	-	-	.	.	LAP4-GFP pick2=-;MEP2 cherry2=-;RPL19A-GFP pick2=-;CIT2-GFP pick2=-;AGP1-GFP pick2=-
Cc1ccc(C(=O)C(NC(=O)c2ccco2)Nc2sc3c(c2C(N)=O)CCCC3)cc1 (stereo not given)	-	-	-	-	-	.	.
Nc1nc(Nc2cccc(F)c2)nc(NCCO)c1[N+](=O)[O-]	-	-	-	-	-	.	.
CC(C(=O)NC1CCCCC1)N1CCN(C)CC1 (stereo not given)	-	-	-	-	-	.	.
SMILES	RPL19A-GFP yeast	CIT2 TOR yeast	AGP1 TOR yeast	MEP2 TOR yeast	LAP4 TOR yeast	s288c autofl DR	TORC1 bypass	others
CCc1c(C)nc(N2CCN(c3ccc(OC)cc3)CC2)[nH]c1=O	-	-	-	-	-	.	.
COC(=O)[C@@]12CCCCN1[C@H](c1ccc(-c3ccc4c(c3)OCO4)cc1)[C@H]1C(=O)N(C)C(=O)[C@H]12	-	-	-	-	-	.	.
Oc1c(C(Nc2cccc(C(F)(F)F)c2)c2ccncc2)ccc2cccnc12 (stereo not given)	-	-	-	-	170	.	.	Yeast autofluor=-
CN(C)c1ccc(N=Cc2nc(-c3ccccc3)oc2OC(=O)c2cccc(Cl)c2)cc1	-	-	-	-	-	.	.	Yeast autofluor=-
Cc1ccc(NN2C(=O)C=CC2=O)cc1	-	-	-	-	-	.	.
CCOC(=O)N1CCN(c2ccnc3cc(Cl)ccc23)CC1	-	-	-	-	-	.	.
CC(C)N1C(=O)S/C(=C/c2ccc3c(c2)n(C)c(=O)n3C)C1=O	-	-	-	-	-	.	.
CCOC(=O)C1=C(COC(=O)CNC(=O)c2ccc(C(C)(C)C)cc2)NC(=O)NC1C (stereo not given)	-	-	-	-	-	.	.
COc1ccc2c(COC(=O)CNC(=O)C34CC5CC(CC(C5)C3)C4)cc(=O)oc2c1	-	-	-	-	-	.	.
Cc1c(Cc2ccccc2)c(NCCN(C)C)n2c(nc3ccccc32)c1C#N	-	-	-	-	198	.	.	Yeast autofluor=-
O=C1CCCN2N=C(SCC(=O)N3CCCCC3)SC2=N1	-	-	-	-	-	.	.	LAP4-GFP pick2=-;MEP2 cherry2=-;RPL19A-GFP pick2=-;CIT2-GFP pick2=-;AGP1-GFP pick2=-
COc1ccc(C2(c3ccc(OC)cc3)NC(=O)N(CC(=O)Nc3ccccc3C(F)(F)F)C2=O)cc1	-	-	-	-	-	.	.
